Experimental findings from PubChem BioAssay (Tox21) are described below.

Inconclusive results are not listed. A call without a number means that no potency is given here. Calls of active or inactive are those of the source. Calls follow the shape of the dose curve; as a rule, active = well fitted cell-killing curve with a large enough effect in the repeat runs; inconclusive = weak or mixed curves, or effect the other way; inactive = no such curve, though single readings can be large or run the other way.
Potency is read from the fitted curve at half-maximal effect.

A short description of one assay: qHTS assay to identify small molecule antagonists of the glucocorticoid receptor (GR) signaling pathway - cell viability counter screen (AID 720693). Also: nearly all actives have a fitted effect of over 55% in size. The following applies: GR-bla HeLa viability, CellTiter-Glo luminescence, 18 h, with 5 nM dexamethasone present; series mostly up to 58.5 µM.
Turning to `O=C1OCCN1/N=C/c1ccc([N+](=O)[O-])o1`, the Potency result is “inactive”. Turning to `CC(=N\O)/C(C)=N/O`, the Potency entry was “inactive”.

For `O=C(CS)OCCOC(=O)CS`, the Potency entry is “inactive”. Consider `O=C(Nc1ccccc1)Nc1ccccc1`, for which the Potency entry is “inactive”. As to `CCCOc1ccc(S(=O)(=O)N2CCN(CC)CC2)cc1-c1nc2c(CC)n(Cc3ccccn3)nc2c(=O)[nH]1`, the Potency result was “inactive”.

Regarding `Nc1ccc(C(=O)OCCCOC(=O)c2ccc(N)cc2)cc1`, the Potency result was “inactive”. As to `CO[C@@]12[C@H](COC(N)=O)C3=C(C(=O)C(C)=C(N)C3=O)N1C[C@@H]1N[C@@H]12`, the Potency was 23.9 µM (active). The same measure, in the same setting: to `C[C@@H]1C[C@H]2[C@@H]3CCC4=CC(=O)C=C[C@]4(C)[C@@]3(F)[C@@H](O)C[C@]2(C)[C@@]1(O)C(=O)CO` belongs “inactive”; to `CC1(C)O[C@@H]2C[C@H]3[C@@H]4CCC5=CC(=O)C=C[C@]5(C)[C@H]4[C@@H](O)C[C@]3(C)[C@]2(C(=O)CO)O1`, “inactive”; to `Cc1ccc(S(=O)(=O)NC2CCCCC2)cc1`, “inactive”.

Regarding `CC(=O)OCC(=O)[C@H]1CC[C@H]2[C@@H]3CCC4=CC(=O)CC[C@]4(C)[C@H]3CC[C@]12C`, the Potency result was “inactive”. For the compound `CCCCCCCCCCCC[N+](C)(C)CCCS(=O)(=O)[O-]`, the Potency entry is “inactive”. For `COCCOC`, the Potency entry was “inactive”.

Turning to `CCCCC(=O)O[C@]1(C(=O)CO)CC[C@H]2[C@@H]3CCC4=CC(=O)CC[C@]4(C)[C@H]3[C@@H](O)C[C@@]21C`, the Potency entry was “inactive”.

A short description of another assay: qHTS assay for identifying genotoxic compounds that show differential cytotoxicity against isogenic chicken DT40 cell lines with known DNA damage response pathways - wild type cell line (AID 743012). Also: nearly all actives have a fitted effect of over 60% in size. The following applies: DT40 wild type chicken cells viability, CellTiter-Glo, 40 h; series mostly up to 68.4 µM. In short, it runs like this: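 Endpoint: CellTiter-Glo luminescence, 30 min RT. Cells: wild type DT40, 300/well. Exposure: compounds in DMSO, 40 h, 37 C/5% CO2, after ~0.5 h pre-incubation.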
For `Cc1ccc(Nc2nccc(N(C)c3ccc4c(C)n(C)nc4c3)n2)cc1S(N)(=O)=O`, the Potency is 9.44 µM (active). On to `Cc1ccccc1N1C(=O)c2cc(S(N)(=O)=O)c(Cl)cc2NC1C` (configuration not stated), for which the Potency result was “inactive”. As to `CC(CCc1ccc2c(c1)OCO2)NN` (configuration not stated), the Potency result was “inactive”.

On to `CCCCCC=CCC=CCCCCCCCC(=O)OCC`, for which the Potency entry was “inactive”. `CC(C)(O)c1ccccc1CC[C@@H](SCC1(CC(=O)O)CC1)c1cccc(/C=C/c2ccc3ccc(Cl)cc3n2)c1`: the Potency result was “inactive”. The same measure, in the same setting: to `CC1=NN(c2ccc(C(=O)O)cc2)C(=O)C1` belongs “inactive”. For the compound `O=C(O)c1snc(Cl)c1Cl`, the Potency is 61.1 µM (active). For `O=C(N/N=C/c1ccc([N+](=O)[O-])o1)c1ccc(O)cc1`, the Potency is 4.52 µM (active). On to `C[N+]1(C)CCC(=C(c2ccccc2)c2ccccc2)CC1`, for which the Potency entry is “inactive”. As for `CC(=O)Nc1ccc(N)cc1`, the Potency result was “inactive”. With `C=CC(=C)CCCC(C)(C)OC(C)=O`, the Potency result is “inactive”. `c1ccc(COCc2ccccc2)cc1`: the Potency result was “inactive”.

For `CC(C)C(OC(=O)c1ccccc1)C(C)(C)COC(=O)c1ccccc1` (configuration not stated), the Potency is 21.7 µM (active). Turning to `ON(Cc1ccccc1)Cc1ccccc1`, the Potency result is “inactive”. The same measure, in the same setting: to `CC(C)(C)C(=O)O` belongs “inactive”; to `Fc1c(F)c(F)c(Br)c(F)c1F`, “inactive”; to `CCC(C)=O`, “inactive”. Consider `CC1CC(=O)NN=C1c1ccc(NCC(C)(C)NCC(O)COc2cc(Cl)ccc2C#N)cc1` (configuration not stated), for which the Potency is 0.668 µM (active). In the case of `CC(N)CN` (configuration not stated), the Potency entry was “inactive”. Same read-out and setting: to `CCCCOC(=O)CCS` belongs “inactive”; to `CC[C@@H]([C@H](C)O)n1ncn(-c2ccc(N3CCN(c4ccc(OC[C@@H]5CO[C@@](Cn6cncn6)(c6ccc(F)cc6F)C5)cc4)CC3)cc2)c1=O`, 1.19 µM (active); to `Cc1cc(S(=O)(=O)O)ccc1N=Nc1c(O)ccc2ccccc12`, “inactive”. Turning to `O=C(O)C(Cc1cc(I)c(O)c(I)c1)c1ccccc1` (configuration not stated), the Potency entry is “inactive”. Turning to `Fc1ccccc1[C@@H](F)COC1CCC(Nc2ncnc3[nH]ncc23)CC1` (some centres not stated), the Potency is 15.4 µM (active).

A short description of another assay: qHTS assay for identifying genotoxic compounds that show differential cytotoxicity against isogenic chicken DT40 cell lines with known DNA damage response pathways - Rev3 mutant cell line (AID 743014). Also: nearly all actives have a fitted effect of over 55% in size. As to conditions: chicken DT40 Rev3-/- viability, CellTiter-Glo, 40 h; series mostly up to 68.4 µM.
Turning to `Cc1ccc(Nc2nccc(N(C)c3ccc4c(C)n(C)nc4c3)n2)cc1S(N)(=O)=O`, the Potency is 11.9 µM (active). As for `Cc1ccccc1N1C(=O)c2cc(S(N)(=O)=O)c(Cl)cc2NC1C` (configuration not stated), the Potency result is “inactive”. Regarding `CC(CCc1ccc2c(c1)OCO2)NN` (configuration not stated), the Potency entry is “inactive”. `CCCCCC=CCC=CCCCCCCCC(=O)OCC`: the Potency entry is “inactive”. `CC(C)(O)c1ccccc1CC[C@@H](SCC1(CC(=O)O)CC1)c1cccc(/C=C/c2ccc3ccc(Cl)cc3n2)c1`: the Potency result is “inactive”. As to `CC1=NN(c2ccc(C(=O)O)cc2)C(=O)C1`, the Potency entry was “inactive”. Consider `O=C(O)c1snc(Cl)c1Cl`, for which the Potency is 61.1 µM (active). `O=C(N/N=C/c1ccc([N+](=O)[O-])o1)c1ccc(O)cc1`: the Potency is 4.03 µM (active).

In the case of `C[N+]1(C)CCC(=C(c2ccccc2)c2ccccc2)CC1`, the Potency entry was “inactive”.

For the compound `CC(=O)Nc1ccc(N)cc1`, the Potency result was “inactive”. Turning to `C=CC(=C)CCCC(C)(C)OC(C)=O`, the Potency result was “inactive”. For `c1ccc(COCc2ccccc2)cc1`, the Potency result is “inactive”. Take `CC(C)C(OC(=O)c1ccccc1)C(C)(C)COC(=O)c1ccccc1` (configuration not stated): the Potency was 27.3 µM (active).

As for `ON(Cc1ccccc1)Cc1ccccc1`, the Potency entry is “inactive”. Turning to `CC(C)(C)C(=O)O`, the Potency entry was “inactive”. As for `Fc1c(F)c(F)c(Br)c(F)c1F`, the Potency result was “inactive”. On the same count and under the same terms, to `CCC(C)=O` belongs “inactive”; to `CC1CC(=O)NN=C1c1ccc(NCC(C)(C)NCC(O)COc2cc(Cl)ccc2C#N)cc1` (configuration not stated), 0.376 µM (active); to `CC(N)CN` (configuration not stated), “inactive”.

For `CCCCOC(=O)CCS`, the Potency entry was “inactive”.

As for `CC[C@@H]([C@H](C)O)n1ncn(-c2ccc(N3CCN(c4ccc(OC[C@@H]5CO[C@@](Cn6cncn6)(c6ccc(F)cc6F)C5)cc4)CC3)cc2)c1=O`, the Potency was 1.88 µM (active).

`Cc1cc(S(=O)(=O)O)ccc1N=Nc1c(O)ccc2ccccc12`: the Potency was 61.1 µM (active). As for `O=C(O)C(Cc1cc(I)c(O)c(I)c1)c1ccccc1` (configuration not stated), the Potency result is “inactive”. With `Fc1ccccc1[C@@H](F)COC1CCC(Nc2ncnc3[nH]ncc23)CC1` (some centres not stated), the Potency was 17.2 µM (active).
